# Measured values published in the antibiotic and cytotoxicity screens of Wong et al. (2023).
# About 3,300 (8.5%) of roughly 39,000 compounds were called active. The sample holds actives, similar compounds and a random draw of the others, so the mix is not that of the screen.
# System: HepG2
# Experiment: cytotoxicity call (relative viability < 0.9)
# Details: 10 µM
row,Structure (SMILES),cytotoxicity call
1,CCCNC(=O)Nc1ccc2c(c1)C(=O)N(C)C[C@@H](OC)[C@H](C)CN(C(=O)C1CCOCC1)[C@@H](C)CO2,inactive
2,Cc1ccc(S(=O)(=O)N(C)C[C@H]2OCCCC[C@H](C)Oc3ccc(NC(=O)Nc4cccc5ccccc45)cc3C(=O)N([C@H](C)CO)C[C@@H]2C)cc1,inactive
3,Cc1ccc(S(=O)(=O)N(C)C[C@H]2Oc3ccc(NC(=O)NC(C)C)cc3C(=O)N([C@@H](C)CO)C[C@H]2C)cc1,inactive
4,C[C@@H]1CCCCO[C@H](CN(C)S(C)(=O)=O)[C@@H](C)CN([C@H](C)CO)C(=O)c2cc(NC(=O)c3ccncc3)ccc2O1,inactive
5,COc1cccc(C#Cc2ccc3c(c2)O[C@@H](CN(C)C(=O)CN2CCOCC2)[C@H](C)CN([C@H](C)CO)S3(=O)=O)c1,inactive
6,C[C@@H]1CCCCO[C@H](CN(C)Cc2ccc(C(=O)Nc3ccccc3N)cc2)[C@@H](C)CN([C@H](C)CO)C(=O)c2cc(NC(=O)c3ccccc3)ccc2O1,active
7,CCCC#Cc1ccc2c(c1)O[C@@H](CN(C)S(=O)(=O)c1cccc(OC)c1)[C@@H](C)CN([C@H](C)CO)S2(=O)=O,inactive
8,COc1ccc2cc1Oc1ccc(cc1)CC1c3cc(c(OC)cc3CCN1C)Oc1c(OC)c(OC)cc3c1C(C2)N(C)CC3 (configuration not stated),inactive
9,CCCCC(=O)OC1CCC2C3CCc4cc(O)ccc4C3CCC12C (configuration not stated),inactive
10,Cc1ccc(S(=O)(=O)Nc2ccc3c(c2)C(=O)N([C@@H](C)CO)C[C@H](C)[C@H](CN(C)C(=O)NC2CCCCC2)OCCCC[C@H](C)O3)cc1,inactive
11,COc1ccc2c3c(n(c2c1)C)[C@@H](CO)N(C[C@]13CN(Cc2ccncc2)C1)C(=O)CN1CCOCC1,inactive
12,CSc1nc(-c2ccccc2)cc(-c2cccs2)c1C#N,inactive
13,Cc1ccc(S(=O)(=O)Nc2ccc3c(c2)C(=O)N([C@H](C)CO)C[C@H](C)[C@H](CN(C)CC2CCCCC2)OCCCC[C@@H](C)O3)cc1,inactive
14,COc1ccc(NC(=O)N(C)C[C@H]2Oc3ccc(NS(=O)(=O)c4cn(C)cn4)cc3CC(=O)N([C@@H](C)CO)C[C@@H]2C)cc1,inactive
15,Clc1ccc(CON=C(Cn2ccnc2)c2ccc(Cl)cc2Cl)c(Cl)c1.O=[N+]([O-])O,inactive
16,C[C@@H]1CN([C@@H](C)CO)C(=O)c2cc(NS(=O)(=O)c3ccccc3)ccc2O[C@H]1CN(C)S(C)(=O)=O,inactive
17,COc1ccc(S(=O)(=O)N(C)C[C@H]2Oc3c(NC(=O)c4ccncc4)cccc3C(=O)N([C@H](C)CO)C[C@@H]2C)cc1,inactive
18,C[C@H]1CN([C@@H](C)CO)C(=O)Cc2cc(NC(=O)Nc3ccc(C(F)(F)F)cc3)ccc2O[C@H]1CN(C)C(=O)Nc1ccc(F)cc1,active
19,O=C(C[C@H]1CC[C@H]2[C@@H](COC[C@@H](O)CN2S(=O)(=O)c2ccccc2)O1)NCCN1CCCCC1,inactive
20,O=C(NN=Cc1ccc([N+](=O)[O-])o1)c1ccc(O)cc1,active
21,C[C@@H]1CCCCO[C@H](CN(C)Cc2ccc(C(F)(F)F)cc2)[C@H](C)CN([C@H](C)CO)C(=O)c2cc(NC(=O)c3ccccc3)ccc2O1,inactive
22,O=C(C[C@H]1C[C@@H]2c3cc(NC(=O)NC4CCCC4)ccc3O[C@@H]2[C@@H](CO)O1)NCCN1CCCCC1,inactive
23,C[C@@H]1CCCCO[C@@H](CN(C)Cc2ccc(Cl)c(Cl)c2)[C@@H](C)CN([C@@H](C)CO)C(=O)c2cc(NS(=O)(=O)c3ccc(F)cc3)ccc2O1,inactive
24,O=C(C[C@@H]1CC[C@@H](NC(=O)Cc2ccccn2)[C@@H](CO)O1)NCCCN1CCOCC1,inactive

row,Structure (SMILES),cytotoxicity call
1,Cc1noc(C)c1S(=O)(=O)Nc1ccc2c(c1)C(=O)N([C@@H](C)CO)C[C@@H](C)[C@@H](CN(C)C(=O)Nc1cccc3ccccc13)OCCCC[C@@H](C)O2,active
2,COc1ccc(COC[C@]23N=C4Sc5ccc([N+](=O)[O-])cc5C(=O)N4[C@H](c4ccccc4O2)[C@H]3CO[Si](C)(C)C(C)(C)C)cc1,inactive
3,COc1ccc(NC(=O)Nc2ccc3c(c2)C(=O)N([C@H](C)CO)C[C@@H](C)[C@@H](CN(C)Cc2ccc(Cl)c(Cl)c2)O3)cc1,inactive
4,C[C@@H]1CCCCO[C@H](CN(C)C(=O)Nc2ccc(F)cc2)[C@H](C)CN([C@H](C)CO)C(=O)c2cc(NC(=O)c3ccncc3)ccc2O1,inactive
5,O=C(C[C@@H]1C[C@H]2c3cc(NS(=O)(=O)c4ccccc4)ccc3O[C@H]2[C@H](CO)O1)NCC(F)(F)F,inactive
6,O=C(N[C@@H]1CC[C@H](CCNS(=O)(=O)c2ccc(F)cc2)O[C@H]1CO)C1CC1,inactive
7,[N-]=[N+]=Nc1ccccc1C[C@]1(C(=O)N2CCCCC2)N=C(c2ccc(OCCCO)cc2)O[C@H]1c1ccccc1,active
8,C[C@@H]1CN([C@@H](C)CO)C(=O)c2cccc(NC(=O)Nc3ccc(C(F)(F)F)cc3)c2O[C@@H]1CN(C)C(=O)NC1CCCCC1,inactive
9,CCO[C@@H]1OC(C(=O)N2CCN(Cc3ccccc3)CC2)=C[C@H](c2cn(C(C)=O)c3ccccc23)[C@H]1CCCOC(=O)NCCCCCC(=O)NO,inactive
10,C[C@H](CO)N1C[C@H](C)[C@@H](CN(C)C(=O)Nc2ccc3c(c2)OCO3)Oc2ccc(NC(=O)Nc3ccc(C(F)(F)F)cc3)cc2CC1=O,inactive
11,C[C@H](CO)N1C[C@H](C)[C@@H](CN(C)Cc2ccc(C(F)(F)F)cc2)Oc2c(NC(=O)Nc3ccc(C(F)(F)F)cc3)cccc2C1=O,inactive
12,CN1C(=O)c2cc(NC(=O)c3ccc(F)cc3)ccc2OC[C@H]2O[C@@H](CC(=O)N3CCOCC3)CC[C@H]21,inactive
13,C[C@@H]1CN([C@@H](C)CO)C(=O)c2cc(NC(=O)Cc3cn(C)c4ccccc34)ccc2O[C@H]1CN(C)S(=O)(=O)c1cn(C)cn1,inactive
14,COc1ccc2c3c([nH]c2c1)[C@@H](CO)N(C[C@]13CCN(CC1)S(=O)(=O)C)C(=O)Nc1ccc(cc1)F,inactive
15,O=S1(=O)[C@@H]2C[C@H]3C=CC2(CN1C1CC1)O3,inactive
16,C[C@@H]1CCCCO[C@H](CN(C)S(=O)(=O)c2ccc(F)cc2)[C@@H](C)CN([C@@H](C)CO)C(=O)c2cc(NC(=O)Cc3ccccc3)ccc2O1,active
17,COc1ccc(NC(=O)Nc2ccc3c(c2)C(=O)N([C@H](C)CO)C[C@@H](C)[C@@H](CN(C)CC2CCCCC2)OCCCC[C@@H](C)O3)cc1,active
18,C[C@H](CO)N1C[C@H](C)[C@H](CN(C)Cc2ccc(C(=O)Nc3ccccc3N)cc2)Oc2ccc(NC(=O)C3CCCCC3)cc2CC1=O,inactive
19,CN(C)CC(=O)N[C@@H]1C=C[C@H](CC(=O)NCCN2CCCCC2)O[C@H]1CO,inactive
20,C[C@H](CO)N1C[C@H](C)[C@H](CN(C)S(=O)(=O)c2cn(C)cn2)Oc2ccc(NS(=O)(=O)c3ccccc3)cc2C1=O,inactive
21,Cn1cncc1[C@@](N)(c1ccc(Cl)cc1)c1ccc2c(c1)c(-c1cccc(Cl)c1)cc(=O)n2C,active
22,C[C@H]1CN([C@@H](C)CO)C(=O)Cc2cc(NC(=O)CCN3CCOCC3)ccc2O[C@@H]1CN(C)S(=O)(=O)c1ccccc1,inactive
23,C[C@@H]1CN([C@H](C)CO)S(=O)(=O)c2ccc(-c3ccc(C(=O)N(C)C)cc3)cc2O[C@H]1CN(C)C(=O)Cc1ccccn1,inactive
